The results in this text go back to PubChem BioAssay AID602400 (Sanford-Burnham Center for Chemical Genomics, 2012).

Activity calls are given as the source filed them. No rule for the calls is given here.

This test is described as follows: off-target activity on Bfl-1 – biochemical, set 4, counter-screen for UBC13 polyubiquitination inhibitor project, SAR follow-up (AID 602400). The note with it: Bfl-1 counterscreen for UBC13 inhibitors.
For orientation: IC50 means the midpoint of a concentration-inhibition curve. Turning to `Cc1cc(C)cc(NC(=O)C2CCN(c3ncnc4c3nc3n4CCCC3)CC2)c1`, the IC50 was 23.9 µM (active).

As for `O=C(NCc1cccc(Cl)c1)C1CCCN(c2ncnc3c2nc2n3CCCCC2)C1` (stereo not drawn), the IC50 was > 100 µM (inactive).

As to `O=C(C1CCN(c2ncnc3c2nc2n3CCCCC2)CC1)N1CCN(c2ncccn2)CC1`, the IC50 was > 100 µM (inactive).

Take `Cc1ccc(NC(=O)C2CCCN(c3ncnc4c3nc3n4CCCCC3)C2)cc1Br` (stereo not drawn): the IC50 was > 100 µM (inactive).

As for `Cc1c(Cl)cccc1NC(=O)C1CCN(c2ncnc3c2nc2n3CCCCC2)CC1`, the IC50 is > 100 µM (inactive).

`O=C(C1CCN(c2ncnc3c2nc2n3CCCCC2)CC1)N1CCOCC1`: the IC50 was > 100 µM (inactive).

Take `COc1ccc(NC(=O)C2CCN(c3ncnc4c3nc3n4CCCCC3)CC2)cc1Cl`: the IC50 is > 100 µM (inactive).

`Cc1cc(C)cc(NC(=O)C2CCCN(c3ncnc4c3nc3n4CCCCC3)C2)c1` (stereo not drawn): the IC50 was > 100 µM (inactive).

Regarding `O=C(C1CCN(c2ncnc3c2nc2n3CCCCC2)CC1)N1CCN(c2ccccc2)CC1`, the IC50 is > 100 µM (inactive).

`O=C(NCC1CCN(Cc2cccc(Cl)c2)CC1)[C@H]1CCCN(c2ncnc3c2nc2n3CCCCC2)C1`: the IC50 is > 100 µM (inactive).

Take `Cc1ccc(NC(=O)C2CCN(c3ncnc4c3nc3n4CCCCC3)CC2)c(Cl)c1`: the IC50 is > 100 µM (inactive).

In the case of `Cc1ccc(C)c(N2CCN(CCCNC(=O)C3CCCN(c4ncnc5c4nc4n5CCCCC4)C3)CC2)c1` (stereo not drawn), the IC50 was > 100 µM (inactive).

As to `Cc1ccc(NC(=O)C2CCN(c3ncnc4c3nc3n4CCCCC3)CC2)cc1F`, the IC50 was > 100 µM (inactive).

Regarding `O=C(C1CCN(c2ncnc3c2nc2n3CCCCC2)CC1)N1CCN(Cc2ccccc2)CC1`, the IC50 was > 100 µM (inactive).

As to `CCC1CCCCN1CCCNC(=O)C1CCN(c2ncnc3c2nc2n3CCCCC2)CC1` (stereo not drawn), the IC50 was > 100 µM (inactive).

As to `O=C(NCC1CCN(Cc2cccc(Cl)c2)CC1)[C@H]1CCCN(c2ncnc3c2nc2n3CCCC2)C1`, the IC50 was > 100 µM (inactive).

For the compound `CC1CCCCN1C(=O)C1CCN(c2ncnc3c2nc2n3CCCCC2)CC1` (stereo not drawn), the IC50 was > 100 µM (inactive).

As to `O=C(NCC1CCN(Cc2cccc(Cl)c2)CC1)[C@@H]1CCCN(c2ncnc3c2nc2n3CCCCC2)C1`, the IC50 is > 100 µM (inactive).

Regarding `Cc1cccc(NC(=O)C2CCN(c3ncnc4c3nc3n4CCCC3)CC2)c1`, the concentration for half-maximal inhibition (IC50) was 23 µM (active).

As for `O=C(NCC1CCN(Cc2ccc(Cl)c(Cl)c2)CC1)C1CCCN(c2ncnc3c2nc2n3CCCC2)C1` (stereo not drawn), the IC50 is > 100 µM (inactive).

Consider `COc1ccc(Cl)cc1NC(=O)C1CCN(c2ncnc3c2nc2n3CCCCC2)CC1`, for which the IC50 is > 100 µM (inactive).

With `O=C(Nc1ccc(F)c(Cl)c1)C1CCN(c2ncnc3c2nc2n3CCCCC2)CC1`, the IC50 is > 100 µM (inactive).

`O=C(NCCCN1CCCCC1)C1CCN(c2ncnc3c2nc2n3CCCCC2)CC1`: the IC50 is > 100 µM (inactive).

In the case of `O=C(Nc1cccc(Cl)c1)C1CCN(c2ncnc3c2nc2n3CCCCC2)CC1`, the IC50 is > 100 µM (inactive).

On to `Cc1ccc(NC(=O)C2CCCN(c3ncnc4c3nc3n4CCCCC3)C2)cc1F` (stereo not drawn), for which the IC50 is > 100 µM (inactive).

On to `O=C(NCC1CCN(Cc2ccccc2Cl)CC1)C1CCCN(c2ncnc3c2nc2n3CCCCC2)C1` (stereo not drawn), for which the IC50 was > 100 µM (inactive).

Take `O=C(NCC1CCN(Cc2cccc(Cl)c2)CC1)C1CCCN(c2ncnc3c2nc2n3CCCCC2)C1` (stereo not drawn): the IC50 was > 100 µM (inactive).

In the case of `O=C(c1ccco1)N1CCN(C(=O)C2CCN(c3ncnc4c3nc3n4CCCCC3)CC2)CC1`, the IC50 was > 100 µM (inactive).

With `O=C(NCc1ccc(Cl)c(Cl)c1)C1CCCN(c2ncnc3c2nc2n3CCCCC2)C1` (stereo not drawn), the IC50 is > 100 µM (inactive).

As for `CC1CC(C)CN(C(=O)C2CCN(c3ncnc4c3nc3n4CCCCC3)CC2)C1` (stereo not drawn), the IC50 was > 100 µM (inactive).

Take `O=C(Nc1ccc(CN2CCCCC2)cc1)C1CCN(c2ncnc3c2nc2n3CCCCC2)CC1`: the IC50 is > 100 µM (inactive).

For the compound `O=C(NCc1cccc(Cl)c1)C1CCN(c2ncnc3c2nc2n3CCCC2)CC1`, the IC50 is > 100 µM (inactive).

As for `Cc1ccc(NC(=O)C2CCCN(c3ncnc4c3nc3n4CCCC3)C2)cc1F` (stereo not drawn), the IC50 was > 100 µM (inactive).

For `Cc1ccc(NC(=O)C2CCN(c3ncnc4c3nc3n4CCCC3)CC2)cc1C`, the 50% inhibitory concentration (IC50) is 20.8 µM (active).

Turning to `Cc1cccc(NC(=O)C2CCCN(c3ncnc4c3nc3n4CCCCC3)C2)c1` (stereo not drawn), the IC50 is > 100 µM (inactive).

With `O=C(NCc1ccc(Cl)c(Cl)c1)C1CCN(c2ncnc3c2nc2n3CCCCC2)CC1`, the IC50 is > 100 µM (inactive).

Regarding `Cc1ccc(NC(=O)C2CCN(c3ncnc4c3nc3n4CCCC3)CC2)cc1Br`, the IC50 is 14.7 µM (active).

In the case of `O=C(NCC1CCN(Cc2ccc(Cl)c(Cl)c2)CC1)C1CCCN(c2ncnc3c2nc2n3CCCCC2)C1` (stereo not drawn), the IC50 was > 100 µM (inactive).
